# Results as given in the supplement of paper PMC8728848.
# This is one part of a sample in which the strongest signals are shown more often than they occur.
# Assays:
# Experiment in all cases: glycan array binding signal (z-score within array); higher = stronger binding
# Conditions in all cases: glycan notation: IUPAC condensed, linker removed
# [1] = biological target: Neu5Ac(a2-3)Gal(b1-3)GalNAc(b1-4)Gal(b1-4)Glc
# Summary of the method: (§1)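 Columns mapping to the same glycan were averaged after glycan names were converted to IUPAC-condensed notation. The data come from 3228 arrays in the Consortium for Functional Glycomics database, limited to those with an available protein sequence. Binding is reported as a within-array Z-score averaged across arrays of one protein sequence and across linkers.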
# [2] = biological target: Neu5Ac(a2-3)Gal(b1-3)GalNAc(b1-4)[Neu5Ac(a2-3)]Gal(b1-4)Glc
# Summary of the method: as §1
# [3] = biological target: Neu5Ac(a2-3)Gal(b1-3)GlcNAc(b1-2)Man(a1-3)[GlcNAc(b1-4)][Neu5Ac(a2-3)Gal(b1-3)GlcNAc(b1-2)Man(a1-6)]Man(b1-4)GlcNAc(b1-4)GlcNAc
# Summary of the method: as §1
# Neu5Ac(a2-3)Gal(b1-4)Glc = biological target: Neu5Ac(a2-3)Gal(b1-4)Glc
# Summary of the method: as §1
# [4] = biological target: Neu5Ac(a2-3)Gal(b1-4)GlcNAc(b1-3)Gal(b1-4)GlcNAc(b1-3)GalNAc
# Summary of the method: as §1
# [5] = biological target: Neu5Ac(a2-3)Gal(b1-4)GlcNAc(b1-3)Gal(b1-4)GlcNAc(b1-3)[Neu5Ac(a2-3)Gal(b1-4)GlcNAc(b1-3)Gal(b1-4)GlcNAc(b1-6)]GalNAc
# Summary of the method: as §1
# [6] = biological target: Neu5Ac(a2-3)Gal(b1-4)GlcNAc(b1-6)[Neu5Ac(a2-3)Gal(b1-3)]GalNAc
# Summary of the method: as §1
# [7] = biological target: Neu5Ac(a2-3)Gal(b1-4)[Fuc(a1-3)]GlcNAc(b1-3)GalNAc
# Summary of the method: as §1
# [8] = biological target: Neu5Ac(a2-6)Gal(b1-4)GlcNAc(b1-2)Man(a1-6)[Gal(b1-4)GlcNAc(b1-2)Man(a1-3)]Man(b1-4)GlcNAc(b1-4)GlcNAc
# Summary of the method: as §1
# [9] = biological target: Neu5Ac(a2-6)Gal(b1-4)GlcNAc(b1-2)Man(a1-6)[GlcNAc(b1-2)Man(a1-3)]Man(b1-4)GlcNAc(b1-4)GlcNAc
# Summary of the method: as §1
# [10] = biological target: Neu5Ac(a2-6)Gal(b1-4)GlcNAc(b1-3)Gal(b1-4)GlcNAc(b1-6)[Gal(b1-3)]GalNAc
# Summary of the method: as §1
# [11] = biological target: Neu5Ac(a2-6)GlcNAc(b1-4)GlcNAc
# Summary of the method: as §1
# [12] = biological target: Neu5Ac(a2-8)Neu5Ac(a2-8)Neu5Ac(a2-3)Gal(b1-4)Glc
# Summary of the method: as §1
# [13] = biological target: Neu5Ac(a2-8)Neu5Ac(a2-8)Neu5Ac(a2-3)[GalNAc(b1-4)]Gal(b1-4)Glc
# Summary of the method: as §1
# [14] = biological target: Neu5Gc(a2-8)Neu5Gc(a2-6)Gal(b1-4)GlcNAc
# Summary of the method: as §1
binder,measurement,setting,value
"CcfD (Bacteroides vulgatus), A6KYX8 (protein) MKYKNYFKSIIYLALGAFTLGSCEDFLDRQEDEKLTFDKIWESRNTTQQYWLNAMSFLPNENGSLQGDTEPYLGASDECTIAYDRQYRWINFGTWNPSQVPYYKMDHYYKGIRECNIFLQNVYKCSDPLVTKDQLDEWYWQTRFARAYYYFLMMRDYGPVFLLGDDLLDFTASTEELYRPRNTWDQCVNYVVSEMTQCAESGVVLQQSDLPAAKWGLATVGTCHAVISRLLLYSARPLFNGNKLYSTVKNPDAPDFPELSGVKLFPELDNTKWQKAAEAAKKLIDNPCYELYRAGNDNPYEDYYGVTHETWNKELIWTDRYNGLFSWGVGTVPTGVAGTAYGAVGPTQALVDAYAMNTGWYPITGYEADGTPIVEPLSGYELASELEKSSWIYPSGGWSNKADFEIEAPNMYKDREPRFYVTVFFGGNQWLHGNSATSISFAKGGNGNKSHDYPKSGYLCNRFYDHKLNSSEGQWGNITFPVFRLGEIYLNFIEAVLECKKNGVALDPSYEALAMEKWADLRKRAGLDPITSIYGQVSTEELIQLCRKERQIELAFERHRYFDTRTWMIATQTDNGKMYGMNTSCPLDAGMKGTETPDGFWERTAFETRVFQNKHYLYPFSQRELDRNKLLTQNYGW",glycan array binding signal (z-score),[1],-0.17
same,glycan array binding signal (z-score),[2],2.47
same,glycan array binding signal (z-score),[3],-0.526
same,glycan array binding signal (z-score),Neu5Ac(a2-3)Gal(b1-4)Glc,-0.589
same,glycan array binding signal (z-score),[4],-0.693
same,glycan array binding signal (z-score),[5],-0.429
same,glycan array binding signal (z-score),[6],5
same,glycan array binding signal (z-score),[7],-0.078
same,glycan array binding signal (z-score),[8],6.49
same,glycan array binding signal (z-score),[9],7
same,glycan array binding signal (z-score),[10],-0.841
same,glycan array binding signal (z-score),[11],0.582
same,glycan array binding signal (z-score),[12],-0.871
same,glycan array binding signal (z-score),[13],-0.556
same,glycan array binding signal (z-score),[14],-1.1
